Binding signal data for one sequence are collected here from publication PMC7862700, “An all-to-all approach to the identification of sequence-specific readers for epigenetic DNA modifications on cytosine”.

Holding throughout (test): DAPPL (digital affinity profiling via proximity ligation, sequencing); 10 mM Tris-HCl pH 7.5, 50 mM NaCl, 1 mM DTT, 4% glycerol, room temperature, 30 min; GST-TFs on glutathione beads, 16-mer random dsDNA library, 0.1% formaldehyde crosslink after washing; high values mean tight binding
In one test the target is T1, FEV (Homo sapiens, UniProt Q99581 1-238).
T1 sequence: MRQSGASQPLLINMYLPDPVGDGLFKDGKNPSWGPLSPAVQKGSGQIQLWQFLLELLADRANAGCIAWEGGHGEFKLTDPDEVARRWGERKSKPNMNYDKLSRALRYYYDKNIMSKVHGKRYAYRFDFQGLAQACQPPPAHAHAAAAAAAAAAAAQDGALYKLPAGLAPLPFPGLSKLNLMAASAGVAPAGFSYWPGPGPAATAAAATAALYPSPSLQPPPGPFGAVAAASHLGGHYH
The settings on record: protein: recombinant; tags: N-terminal GST; dsDNA, one strand shown. Put shortly:
(§1)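 Binding signal is each hexamer's read frequency for a factor divided by its frequency in the tag-only sample. The factors were GST-fused human transcription factors from yeast, captured on glutathione beads, DNA-barcoded and pooled with that sample. Pools were incubated with 200 nmole of a random double-stranded 16-mer DNA library in Tris/NaCl/DTT/glycerol buffer at room temperature for 30 min, then washed, crosslinked with 0.1% formaldehyde, proximity-ligated with BsaI/T4 ligase (1 h, 37 °C), PCR-amplified and sequenced on an Illumina NextSeq500.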

The target in the next test is ETV5 (Homo sapiens, UniProt P41161 1-510). The note with it: protein: recombinant; tags: N-terminal GST; dsDNA, one strand shown. Put shortly:
as §1

The next test has as its target HSF1 (Homo sapiens, UniProt Q00613 1-529). The settings on record: protein: recombinant; tags: N-terminal GST; chain copies: 3; dsDNA, one strand shown. An outline of the steps:
as §1

The target in a further test is T2, SPIC (Homo sapiens, UniProt Q8N5J4 1-248).
T2 sequence: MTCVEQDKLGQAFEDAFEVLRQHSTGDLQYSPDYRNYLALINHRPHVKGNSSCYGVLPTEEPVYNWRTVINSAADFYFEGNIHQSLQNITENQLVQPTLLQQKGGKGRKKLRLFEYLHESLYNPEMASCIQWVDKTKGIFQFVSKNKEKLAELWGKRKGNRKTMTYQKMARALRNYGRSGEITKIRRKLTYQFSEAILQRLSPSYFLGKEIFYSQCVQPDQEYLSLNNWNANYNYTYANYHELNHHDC
The settings on record: protein: recombinant; tags: N-terminal GST; dsDNA, one strand shown. Put shortly:
as §1

The next test deals with ELF4 (Homo sapiens, UniProt Q99607 1-663). The note with it: protein: recombinant; tags: N-terminal GST; dsDNA, one strand shown. An outline of the steps: as §1
ELF4, sequence (Q99607 whole entry): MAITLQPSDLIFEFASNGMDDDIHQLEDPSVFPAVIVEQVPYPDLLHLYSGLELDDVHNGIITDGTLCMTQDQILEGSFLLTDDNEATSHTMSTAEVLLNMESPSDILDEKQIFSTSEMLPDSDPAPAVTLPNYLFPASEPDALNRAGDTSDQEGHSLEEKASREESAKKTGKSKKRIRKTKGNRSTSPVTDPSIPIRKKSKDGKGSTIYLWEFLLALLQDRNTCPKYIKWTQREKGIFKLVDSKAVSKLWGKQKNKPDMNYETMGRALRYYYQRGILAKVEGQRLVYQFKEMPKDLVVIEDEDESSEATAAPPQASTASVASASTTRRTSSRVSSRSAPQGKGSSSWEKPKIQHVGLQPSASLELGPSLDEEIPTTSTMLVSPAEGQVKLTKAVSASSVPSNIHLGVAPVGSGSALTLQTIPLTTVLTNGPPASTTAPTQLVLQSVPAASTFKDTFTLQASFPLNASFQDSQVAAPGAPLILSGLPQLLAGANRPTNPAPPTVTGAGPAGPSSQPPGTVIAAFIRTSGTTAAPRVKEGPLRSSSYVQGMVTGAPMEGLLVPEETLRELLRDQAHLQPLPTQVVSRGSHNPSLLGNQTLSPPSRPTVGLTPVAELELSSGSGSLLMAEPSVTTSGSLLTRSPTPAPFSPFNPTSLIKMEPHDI
Another test concerns the target T3, ELK4 (Homo sapiens, UniProt P28324-2 1-405).
T3 sequence: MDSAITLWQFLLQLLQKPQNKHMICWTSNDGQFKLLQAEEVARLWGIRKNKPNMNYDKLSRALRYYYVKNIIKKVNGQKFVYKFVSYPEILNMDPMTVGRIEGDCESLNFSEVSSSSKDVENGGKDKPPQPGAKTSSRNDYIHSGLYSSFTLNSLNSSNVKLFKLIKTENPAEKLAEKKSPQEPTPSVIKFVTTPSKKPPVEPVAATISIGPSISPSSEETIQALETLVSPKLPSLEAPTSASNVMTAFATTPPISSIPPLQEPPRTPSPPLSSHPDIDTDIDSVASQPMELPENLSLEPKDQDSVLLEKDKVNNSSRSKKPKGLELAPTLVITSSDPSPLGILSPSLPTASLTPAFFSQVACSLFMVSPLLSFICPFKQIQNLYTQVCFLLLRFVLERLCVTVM
The note with it: protein: recombinant; tags: N-terminal GST; dsDNA, one strand shown. An outline of the steps: as §1

Another test addresses T4, ETV2 (Homo sapiens, UniProt O00321 1-342).
T4 sequence: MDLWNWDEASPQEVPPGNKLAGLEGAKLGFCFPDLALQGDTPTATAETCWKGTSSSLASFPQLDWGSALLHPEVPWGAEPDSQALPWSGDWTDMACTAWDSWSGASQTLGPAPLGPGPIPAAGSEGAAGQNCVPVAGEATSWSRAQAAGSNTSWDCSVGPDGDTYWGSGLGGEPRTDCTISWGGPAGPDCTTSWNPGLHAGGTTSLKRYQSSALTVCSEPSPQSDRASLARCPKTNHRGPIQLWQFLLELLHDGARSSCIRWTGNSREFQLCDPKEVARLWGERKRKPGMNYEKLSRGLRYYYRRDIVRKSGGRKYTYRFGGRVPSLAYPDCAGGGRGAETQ
The settings on record: protein: recombinant; tags: N-terminal GST; dsDNA, one strand shown. An outline of the steps: as §1

A further test concerns the target T5, ELF3 (Homo sapiens, UniProt P78545 1-371).
T5 sequence: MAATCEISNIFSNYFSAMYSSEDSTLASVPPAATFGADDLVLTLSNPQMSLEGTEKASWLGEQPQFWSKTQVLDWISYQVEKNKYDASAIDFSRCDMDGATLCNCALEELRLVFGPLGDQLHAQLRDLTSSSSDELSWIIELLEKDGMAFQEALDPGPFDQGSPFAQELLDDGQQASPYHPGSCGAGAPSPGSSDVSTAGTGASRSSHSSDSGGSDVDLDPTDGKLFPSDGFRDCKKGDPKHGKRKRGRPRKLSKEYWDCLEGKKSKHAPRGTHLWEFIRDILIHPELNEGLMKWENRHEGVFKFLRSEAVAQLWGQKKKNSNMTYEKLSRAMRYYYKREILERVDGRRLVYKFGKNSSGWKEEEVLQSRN
The settings on record: protein: recombinant; tags: N-terminal GST; dsDNA, one strand shown. An outline of the steps: as §1

The target in a further test is CRX (Homo sapiens, UniProt O43186 1-299). The note with it: protein: recombinant; tags: N-terminal GST; dsDNA, one strand shown. An outline of the steps:
as §1

A further test has as its target ETV1 (Homo sapiens, UniProt P50549 1-477). The settings on record: protein: recombinant; tags: N-terminal GST; dsDNA, one strand shown. An outline of the steps: as §1
Another test has as its target T6, ERF (Homo sapiens, UniProt P50548 1-548).
T6 sequence: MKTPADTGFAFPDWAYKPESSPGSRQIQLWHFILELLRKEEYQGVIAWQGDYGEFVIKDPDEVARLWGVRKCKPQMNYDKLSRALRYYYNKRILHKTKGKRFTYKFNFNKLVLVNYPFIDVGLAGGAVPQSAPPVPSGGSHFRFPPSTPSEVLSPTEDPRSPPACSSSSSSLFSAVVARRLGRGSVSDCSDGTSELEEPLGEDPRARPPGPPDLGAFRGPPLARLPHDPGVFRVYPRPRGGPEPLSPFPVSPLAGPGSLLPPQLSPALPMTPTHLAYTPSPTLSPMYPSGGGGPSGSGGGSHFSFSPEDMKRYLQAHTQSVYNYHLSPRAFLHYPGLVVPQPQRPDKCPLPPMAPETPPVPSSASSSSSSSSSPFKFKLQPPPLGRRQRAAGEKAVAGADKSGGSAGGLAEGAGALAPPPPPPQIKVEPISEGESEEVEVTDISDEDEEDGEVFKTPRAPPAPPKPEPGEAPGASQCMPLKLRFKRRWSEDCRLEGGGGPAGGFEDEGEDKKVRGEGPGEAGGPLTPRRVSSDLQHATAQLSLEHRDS
The note with it: protein: recombinant; tags: N-terminal GST; dsDNA, one strand shown. An outline of the steps:
as §1

The target in the next test is T7, ETV3L (Homo sapiens, UniProt Q6ZN32 1-361).
T7 sequence: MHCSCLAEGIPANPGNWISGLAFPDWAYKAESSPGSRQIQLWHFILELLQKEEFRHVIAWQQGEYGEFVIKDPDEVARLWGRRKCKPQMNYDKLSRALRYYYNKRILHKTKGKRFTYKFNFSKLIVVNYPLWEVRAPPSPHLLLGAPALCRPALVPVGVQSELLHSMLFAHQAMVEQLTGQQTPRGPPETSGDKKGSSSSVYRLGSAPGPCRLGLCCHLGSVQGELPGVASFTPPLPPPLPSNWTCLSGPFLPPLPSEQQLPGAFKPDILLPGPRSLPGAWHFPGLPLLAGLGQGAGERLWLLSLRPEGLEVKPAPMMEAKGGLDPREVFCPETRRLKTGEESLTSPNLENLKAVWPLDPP
The settings on record: protein: recombinant; tags: N-terminal GST; dsDNA, one strand shown. Put shortly:
as §1

For a further test, the target named is T8, ETS2 (Homo sapiens, UniProt P15036 1-469).
T8 sequence: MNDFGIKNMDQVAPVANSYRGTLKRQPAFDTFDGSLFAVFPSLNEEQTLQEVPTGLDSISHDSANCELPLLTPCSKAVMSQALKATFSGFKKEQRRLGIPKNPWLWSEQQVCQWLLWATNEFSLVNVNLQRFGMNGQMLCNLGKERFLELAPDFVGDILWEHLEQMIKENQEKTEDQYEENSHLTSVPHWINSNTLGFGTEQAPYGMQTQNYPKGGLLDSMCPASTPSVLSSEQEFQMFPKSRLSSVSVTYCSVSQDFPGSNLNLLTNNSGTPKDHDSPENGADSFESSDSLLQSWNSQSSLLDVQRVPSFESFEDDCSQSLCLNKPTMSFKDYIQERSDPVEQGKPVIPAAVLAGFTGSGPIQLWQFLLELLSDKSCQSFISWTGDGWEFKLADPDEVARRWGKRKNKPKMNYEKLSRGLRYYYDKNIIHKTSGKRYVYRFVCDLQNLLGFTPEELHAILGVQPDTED
The settings on record: protein: recombinant; tags: N-terminal GST; dsDNA, one strand shown. Put shortly:
as §1

Another test concerns the target T9, SPDEF (Homo sapiens, UniProt O95238 1-335).
T9 sequence: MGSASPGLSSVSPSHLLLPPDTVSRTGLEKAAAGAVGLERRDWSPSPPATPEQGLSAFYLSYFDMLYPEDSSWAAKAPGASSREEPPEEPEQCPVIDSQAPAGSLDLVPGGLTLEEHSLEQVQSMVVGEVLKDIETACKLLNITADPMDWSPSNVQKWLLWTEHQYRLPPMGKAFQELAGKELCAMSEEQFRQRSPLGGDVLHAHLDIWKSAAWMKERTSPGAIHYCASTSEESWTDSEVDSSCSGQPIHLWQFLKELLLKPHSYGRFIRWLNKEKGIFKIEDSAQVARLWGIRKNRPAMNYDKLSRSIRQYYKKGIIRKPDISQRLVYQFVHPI
The settings on record: protein: recombinant; tags: N-terminal GST; dsDNA, one strand shown. Put shortly: as §1

A further test has as its target T10, ETV7 (Homo sapiens, UniProt Q9Y603 1-341).
T10 sequence: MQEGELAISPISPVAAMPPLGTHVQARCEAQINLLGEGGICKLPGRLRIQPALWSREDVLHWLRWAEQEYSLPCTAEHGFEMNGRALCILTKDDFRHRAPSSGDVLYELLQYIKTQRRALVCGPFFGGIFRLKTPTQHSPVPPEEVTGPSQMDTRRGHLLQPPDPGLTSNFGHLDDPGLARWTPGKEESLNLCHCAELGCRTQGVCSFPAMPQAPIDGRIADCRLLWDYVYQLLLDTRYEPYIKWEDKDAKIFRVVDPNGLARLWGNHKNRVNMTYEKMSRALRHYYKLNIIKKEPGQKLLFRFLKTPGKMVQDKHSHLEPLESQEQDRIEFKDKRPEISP
The note with it: protein: recombinant; tags: N-terminal GST; dsDNA, one strand shown. Put shortly:
as §1

A further test concerns the target T11, ELF5 (Homo sapiens, UniProt Q9UKW6-2 1-255).
T11 sequence: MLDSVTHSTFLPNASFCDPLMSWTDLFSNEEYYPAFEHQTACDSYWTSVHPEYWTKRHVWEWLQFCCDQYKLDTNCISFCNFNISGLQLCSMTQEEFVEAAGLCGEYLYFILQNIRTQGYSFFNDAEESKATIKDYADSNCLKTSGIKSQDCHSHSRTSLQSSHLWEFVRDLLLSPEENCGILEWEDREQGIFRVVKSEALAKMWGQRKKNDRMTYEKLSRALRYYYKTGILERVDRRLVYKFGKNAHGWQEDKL
The settings on record: protein: recombinant; tags: N-terminal GST; dsDNA, one strand shown. An outline of the steps:
as §1

The target in a further test is T12, ETV3 (Homo sapiens, UniProt P41162-2 1-143).
T12 sequence: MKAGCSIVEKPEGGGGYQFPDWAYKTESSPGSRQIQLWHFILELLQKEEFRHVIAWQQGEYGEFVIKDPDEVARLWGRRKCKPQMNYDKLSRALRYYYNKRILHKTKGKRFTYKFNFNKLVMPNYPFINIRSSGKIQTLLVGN
The settings on record: protein: recombinant; tags: N-terminal GST; dsDNA, one strand shown. An outline of the steps: as §1

For the next test, the target named is ETV6 (Homo sapiens, UniProt P41212 1-452). The note with it: protein: recombinant; tags: N-terminal GST; dsDNA, one strand shown. Put shortly: as §1
ETV6, sequence (P41212 whole entry): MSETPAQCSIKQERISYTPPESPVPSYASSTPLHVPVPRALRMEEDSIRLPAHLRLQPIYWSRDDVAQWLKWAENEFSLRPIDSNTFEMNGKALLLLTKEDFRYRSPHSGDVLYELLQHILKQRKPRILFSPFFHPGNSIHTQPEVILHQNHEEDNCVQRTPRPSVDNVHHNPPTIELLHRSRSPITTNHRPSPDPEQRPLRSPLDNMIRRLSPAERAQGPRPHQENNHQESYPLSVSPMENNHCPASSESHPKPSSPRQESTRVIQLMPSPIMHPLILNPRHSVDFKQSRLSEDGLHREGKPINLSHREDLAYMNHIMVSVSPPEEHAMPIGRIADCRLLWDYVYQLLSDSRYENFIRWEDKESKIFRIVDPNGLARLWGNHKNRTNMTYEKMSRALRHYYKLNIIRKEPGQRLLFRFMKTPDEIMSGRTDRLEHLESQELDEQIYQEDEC

ETV5, sequence (P41161 whole entry): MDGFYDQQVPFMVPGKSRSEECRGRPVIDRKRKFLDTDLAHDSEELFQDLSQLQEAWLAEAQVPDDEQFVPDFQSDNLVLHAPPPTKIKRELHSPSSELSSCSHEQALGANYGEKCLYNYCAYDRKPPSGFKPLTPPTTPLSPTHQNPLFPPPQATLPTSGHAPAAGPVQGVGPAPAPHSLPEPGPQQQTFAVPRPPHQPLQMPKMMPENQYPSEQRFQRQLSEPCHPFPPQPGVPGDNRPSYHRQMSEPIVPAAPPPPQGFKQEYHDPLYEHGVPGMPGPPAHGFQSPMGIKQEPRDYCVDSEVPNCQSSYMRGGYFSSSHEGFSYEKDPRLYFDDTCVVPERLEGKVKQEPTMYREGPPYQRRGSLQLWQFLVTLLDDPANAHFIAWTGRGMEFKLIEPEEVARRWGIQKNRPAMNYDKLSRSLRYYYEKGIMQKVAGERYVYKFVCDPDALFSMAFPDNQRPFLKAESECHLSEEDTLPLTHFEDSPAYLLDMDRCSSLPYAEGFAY
CRX, sequence (O43186 whole entry): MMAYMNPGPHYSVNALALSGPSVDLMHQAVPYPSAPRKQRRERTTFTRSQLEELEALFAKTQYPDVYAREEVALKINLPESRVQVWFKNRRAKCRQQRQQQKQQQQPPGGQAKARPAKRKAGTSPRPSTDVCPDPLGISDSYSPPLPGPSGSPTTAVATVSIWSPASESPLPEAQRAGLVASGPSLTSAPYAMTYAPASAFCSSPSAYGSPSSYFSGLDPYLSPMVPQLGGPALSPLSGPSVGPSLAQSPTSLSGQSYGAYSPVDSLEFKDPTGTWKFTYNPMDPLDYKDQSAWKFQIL
ETV1, sequence (P50549 whole entry): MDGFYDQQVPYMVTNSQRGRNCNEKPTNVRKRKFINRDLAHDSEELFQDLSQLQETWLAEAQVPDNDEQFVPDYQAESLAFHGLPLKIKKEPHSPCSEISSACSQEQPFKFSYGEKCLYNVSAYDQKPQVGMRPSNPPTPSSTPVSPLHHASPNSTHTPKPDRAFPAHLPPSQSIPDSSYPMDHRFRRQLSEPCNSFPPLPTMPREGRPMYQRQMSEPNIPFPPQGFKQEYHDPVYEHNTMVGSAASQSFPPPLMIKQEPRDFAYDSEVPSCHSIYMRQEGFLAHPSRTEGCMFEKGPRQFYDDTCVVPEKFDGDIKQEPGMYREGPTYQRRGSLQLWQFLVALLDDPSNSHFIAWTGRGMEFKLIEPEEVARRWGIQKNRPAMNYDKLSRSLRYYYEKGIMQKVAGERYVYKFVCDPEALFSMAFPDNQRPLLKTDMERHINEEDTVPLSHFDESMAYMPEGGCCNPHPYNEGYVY
HSF1, sequence (Q00613 whole entry): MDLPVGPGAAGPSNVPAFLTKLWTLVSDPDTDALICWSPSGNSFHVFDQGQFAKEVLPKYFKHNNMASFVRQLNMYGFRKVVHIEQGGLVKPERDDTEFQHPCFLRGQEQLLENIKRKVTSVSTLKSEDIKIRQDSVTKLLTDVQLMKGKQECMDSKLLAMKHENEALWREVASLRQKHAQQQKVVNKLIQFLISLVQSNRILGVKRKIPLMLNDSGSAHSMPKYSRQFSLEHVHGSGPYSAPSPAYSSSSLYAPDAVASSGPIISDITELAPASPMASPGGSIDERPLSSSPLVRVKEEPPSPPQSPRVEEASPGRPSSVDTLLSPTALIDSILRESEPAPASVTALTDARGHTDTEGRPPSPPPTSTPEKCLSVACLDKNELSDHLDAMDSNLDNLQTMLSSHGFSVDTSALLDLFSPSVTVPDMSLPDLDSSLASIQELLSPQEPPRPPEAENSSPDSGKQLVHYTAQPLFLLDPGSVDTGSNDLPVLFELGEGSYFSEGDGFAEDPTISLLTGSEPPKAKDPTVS

As for ATGACA, the binding signal in the test with FEV was 1.22 fold enrichment (6-mer frequency, TF over GST control); with ETV5, 1.29 fold enrichment (6-mer frequency, TF over GST control); with HSF1 it was 1.09 fold enrichment (6-mer frequency, TF over GST control); in the test with SPIC it was 1.14 fold enrichment (6-mer frequency, TF over GST control); with ELF4 it was 1.32 fold enrichment (6-mer frequency, TF over GST control); with ELK4, 1.19 fold enrichment (6-mer frequency, TF over GST control). Further, the binding signal with ETV2 is 1.19 fold enrichment (6-mer frequency, TF over GST control); with ELF3, 1.33 fold enrichment (6-mer frequency, TF over GST control); in the test with CRX it was 1.09 fold enrichment (6-mer frequency, TF over GST control); with ETV1 it was 1.28 fold enrichment (6-mer frequency, TF over GST control); with ERF, 1.31 fold enrichment (6-mer frequency, TF over GST control); with ETV3L, 1.28 fold enrichment (6-mer frequency, TF over GST control). Also, the binding signal with ETS2 is 1.33 fold enrichment (6-mer frequency, TF over GST control); with SPDEF, 1.31 fold enrichment (6-mer frequency, TF over GST control); with ETV7 it was 1.44 fold enrichment (6-mer frequency, TF over GST control); with ELF5, 1.24 fold enrichment (6-mer frequency, TF over GST control); with ETV3 it was 1.39 fold enrichment (6-mer frequency, TF over GST control); with ETV6, 1.34 fold enrichment (6-mer frequency, TF over GST control).
